Measured values reported in PubChem BioAssay AID2685 (National Center for Advancing Translational Sciences (NCATS), 2010).
About 2,100 (0.66%) of roughly 320,000 compounds were called active. Roughly 53% stayed inconclusive and do not appear here. Calls follow the shape of the dose curve; as a rule, active = well fitted inhibition curve with a large enough effect in the signal ratio, with a control signal flat (not every such curve was filed as active); inconclusive = small, poorly fitted or top-dose-only effect, or effect the other way, or a change in a side signal; inactive = flat fitted curve, though single readings scatter; the % refers to the signal ratio. What follows is part of a selection rich in actives, with near analogues and random picks from the rest.

experiment: qHTS Assay for Lipid Storage Modulators in Drosophila S3 Cells; conditions: BODIPY lipid droplet fluorescence, 18-24 h, cells fed with added oleic acid; cell number change: measured here: cell count max response; series mostly up to 46.1 µM;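 as to cell number change: cells counted by Cell Tracker Red CMTPX staining in the red channel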
Method in brief: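 Drosophila S3 cells got compounds at several concentrations plus oleic acid (400 uM solution). Laser-scanning cytometry with 488 nm excitation read lipid droplets at 500-530 nm and cells at 575-640 nm. Percent activity was relative to 20 uM Triacsin C.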
Potency is read from the fitted curve at half-maximal effect.

Row | Compound | Potency | cell number change | outcome
1 | CCN(CC)C1CCS(=O)(=O)C1 (configuration not stated) | inactive | 22.1% | 
2 | COc1ccc(S(=O)(=O)N2CCN(C(=O)C3CC3)CC2)cc1 | inactive | 0.403% | 
3 | CCOc1ccccc1NC(=O)CCNC(=O)c1ccco1 | inactive | -5.71% | 
4 | COc1ccccc1NC(=O)c1cccc2c(Br)cccc12 | inactive | -20.6% | 
5 | Cc1cccc(NC(=O)CSc2nnc(CNC(=O)c3ccco3)o2)c1 | inactive | -11.3% | 
6 | COc1cccc(-c2ccc(C#N)c(OC(=O)c3c(Cl)cccc3Cl)n2)c1 | inactive | -22.9% | 
7 | Cc1ccc(NC(=O)CCC(=O)NNS(=O)(=O)c2ccc(Cl)cc2)cc1C | inactive | -13.3% | 
8 | CC(=O)Oc1ccccc1N(C(C)=O)S(=O)(=O)c1ccc(C)cc1 | inactive | -8.62% | 
9 | CCOC(=O)c1sc(=S)n(-c2ccccc2)c1N | inactive | -17.5% | 
10 | CCC1CCCCN1C(=O)c1sc2nc(C)nc(N(CC)CC)c2c1C (configuration not stated) | inactive | 9.48% | 
11 | O=C(NNC(=O)C1CC1)c1cc(Cl)nc2ccccc12 | inactive | 13.7% | 
12 | COc1ccc(N(C(C)C(=O)NC2CCCCCC2)S(C)(=O)=O)cc1 (configuration not stated) | 5.17 µM (active) | 22.1% | 
13 | CCOC(=O)C1=C(C)NC2=C(C(=O)CCC2)C1c1cccs1 (configuration not stated) | inactive | 25.2% | 
14 | CC1CN(C(=O)c2ccc(COc3ccc4ccccc4c3)o2)CC(C)O1 (configuration not stated) | inactive | 18.9% | 
15 | O=C(NCc1cccc(Cl)c1)C1CCC(=O)N(CCCN2CCCC2=O)C1 (configuration not stated) | 1.84 µM (active) | 15.8% | 
16 | COc1ccc(N(CC(=O)Nc2ccc(OC)cc2OC)S(=O)(=O)c2ccccc2)cc1 | inactive | -4.04% | 
17 | COc1ccccc1NC(=O)C1CCCN(c2cnccn2)C1 (configuration not stated) | inactive | 17.3% | 
18 | O=C(CN1C(=O)S/C(=C\c2ccccc2)C1=O)NC1CCS(=O)(=O)C1 (configuration not stated) | 20.6 µM (active) |  | 
19 | O=C(NCCCN1CCCCC1)C1CCN(S(=O)(=O)N2CCC3(CC2)OCCO3)CC1 | inactive | -12.2% | 
20 | CCN(CC)S(=O)(=O)c1ccc(OC)c(NC(=O)C2CC(=O)N(c3ccc4c(c3)OCCO4)C2)c1 (configuration not stated) | inactive | -25.9% | 
21 | CCOc1ccc(C(C(=O)NCC2CCCO2)N(Cc2cccs2)C(=O)c2snc(C(N)=O)c2N)cc1 (configuration not stated) | 1.64 µM (active) | 15% | 
22 | N#Cc1ncc(Cc2ccccc2)nc1C#N | 7.31 µM (active) | -22.9% | 
23 | O=C1CCc2cc(S(=O)(=O)NC3CCCCC3)cc3c2N1CC3 |  |  | inactive [at 0.0737 µM]
24 | Cc1ccc(C(=O)N2CCC(Cc3ccccc3)CC2)cc1[N+](=O)[O-] | inactive | 4.11% | 
25 | CC(C)c1nc2sc3c(=O)[nH]cnc3c2c2c1CCC2 | inactive | -2.67% | 
26 | Cc1nnc(SCCN2C(=O)c3ccccc3C2=O)[nH]c1=O | inactive | -14.8% | 
27 | Cc1ccc(-n2cc(S(=O)(=O)c3ccc(C)cc3)[nH]c2=O)cc1 | inactive | 12.8% | 
